This is an account of results in PubChem BioAssay AID504848 (National Center for Advancing Translational Sciences (NCATS), 2011).

SMILES strings stand for the structures. Screen size: about 2,300 compounds; about 1,400 (61%) were called active. Not shown: some 29% with an inconclusive outcome. Calls come from the whole dose curve; as a rule, active = well fitted inhibition curve with a large enough effect; inconclusive = small, poorly fitted or top-dose-only effect, or effect the other way; inactive = no such curve, though single readings can be large or run the other way. So high a share suggests a set chosen from earlier hits. Some of the results follow.
Potency is the fitted concentration of half-maximal effect.

This test in a line: Confirmation screen for delayed death inhibitors of the malarial parasite plastid, 96 hour incubation. Note: nearly all actives have a fitted effect of over 60% in size. Conditions: P. falciparum luciferase growth in erythrocytes; series mostly up to 28.7 µM. In outline: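 Erythrocytes infected with luciferase-expressing P. falciparum (2% hematocrit, 0.1% parasitemia final) in RPMI 1640 with 0.5% Albumax, exposed to compounds 96 h at 37 C, 5% CO2. Growth inhibition read as decreased luciferase luminescence.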
As to `COc1cc(-c2ccc(Nc3ccccc3C(=O)O)c(OC)c2)ccc1Nc1ccccc1C(=O)O`, the Potency is 10 µM (active). Then `CC1CN(C(=O)N2c3ccccc3Sc3ccccc32)CC(C)O1` (stereo unspecified), with 10 µM (active); and `CC(=O)/C(C#N)=C1\NC(=O)C(Cc2ccc(C)c(Cl)c2)S1` (stereo unspecified), with 12.6 µM (active). Take `O=[N+]([O-])c1cccc(/C=C/c2nc[nH]c2[N+](=O)[O-])c1`: the Potency is 3.98 µM (active).

With `Brc1ccccc1-c1nnc(COc2ncnc3c2cnn3-c2ccccc2)o1`, the Potency result was “inactive”. Then `COc1ccc(C)cc1N(CC(=O)Nc1ccc(S(=O)(=O)N2CCCC2)cc1)S(C)(=O)=O`, with 8.91 µM (active). As to `c1ccn2cc(C34CC5CC(CC(C5)C3)C4)nc2c1`, the Potency is 12.6 µM (active). Then `O=C(COc1ccccc1Cl)NC(=S)N1CCc2ccccc21`, with 14.1 µM (active); and `CO[C@@H]1[C@@H](OC2OC(C)C(OC3CC(C)(O)C(OC(=O)CC(C)C)C(C)O3)C(N(C)C)C2O)[C@@H](CC=O)C[C@@H](C)C(=O)/C=C\C2O[C@H]2C[C@@H](C)OC(=O)C[C@H]1OC(C)=O` (stereo partly specified), with 1.78 µM (active). Then `CC(C)(C)n1nnnc1C(c1ccc2ncccc2c1)N1CCSCC1` (stereo unspecified), with 11.2 µM (active). As to `COc1ccc([C@@]2(C(C)C)ON(c3ccccc3C(F)(F)F)C2=O)cc1`, the Potency was 0.501 µM (active).

With `CCCCN(C)CCCNC(=O)c1cc(=O)[nH]c2ccc(S(=O)(=O)N3CCCCC3C)cc12` (stereo unspecified), the Potency was 1.12 µM (active).

`CCc1nnc(NC(=O)CSc2ncnc3c2cnn3-c2ccc(OC)cc2)s1`: the Potency was 12.6 µM (active). Turning to `C/C=C(\C)C(=O)NCCN1C2=NC[C@H](Cc3ccccc3)N2C[C@H]1Cc1ccc(O)cc1`, the Potency was 3.55 µM (active). Then `C/C(CC(=O)NC1CCCCC1)=N\NC(=O)COc1ccc(C)cc1Br`, with 15.8 µM (active); and `C=CCN1C(=O)[C@@H]2Cc3c([nH]c4ccccc34)C(c3ccc(O)cc3)N2C1=S` (stereo partly specified), with 12.6 µM (active). As for `Cc1nn(-c2ccccc2)c(C)c1NC(=O)COC(=O)[C@@H](NC(=O)c1ccccc1)C(C)C`, the Potency entry is “inactive”.

For `CN(CCCN1c2ccccc2CCc2ccccc21)CC(=O)c1ccc(Cl)cc1`, the Potency was 12.6 µM (active). In the case of `COc1ccccc1C(=O)Nc1ccc2nc3n(c(=O)c2c1)CCCC3`, the Potency is 3.55 µM (active). For the molecule `COc1cccc(-c2ccc3ncnc(NCc4cccs4)c3c2)c1`, the Potency is 5.01 µM (active).

Regarding `Cc1nn(C(C)C(=O)NCCC2=CCCCC2)c(=O)c2nn(-c3ccccc3)c(C)c12` (stereo unspecified), the Potency was 11.2 µM (active). Then `O=C(O)c1ccc(C=C(c2nc3ccccc3s2)c2nc3ccccc3s2)cc1`, with 15.8 µM (active); and `COc1cccc(NC(=O)CSc2nc3n[nH]c(C)c3c(=N)n2-c2cccc(OC)c2)c1`, with 6.31 µM (active).

Take `COc1ccc(CN2CCN(C(=O)c3ccc(CNS(=O)(=O)c4ccc(C)cc4)cc3)CC2)c(OC)c1OC`: the Potency is 11.2 µM (active).

Consider `O=C(NC1C=CS(=O)(=O)C1)c1sc2ccccc2c1Cl` (stereo unspecified), for which the Potency is 0.398 µM (active). Regarding `CC#CC#Cc1cccc(=O)o1`, the Potency is 3.98 µM (active). Then `Cc1c(NC(=S)NC(=O)C(C)(C)C)c(=O)n(-c2ccccc2)n1C`, with “inactive”.

Consider `CCOC(=O)C(C)Sc1cc(CS(=O)(=O)c2ccccc2)nc(-c2ccccc2)n1` (stereo unspecified), for which the Potency is 12.6 µM (active). Consider `COc1ccccc1-c1cc(C(=O)N/N=C/c2cccs2)c2ccccc2n1`, for which the Potency was 6.31 µM (active). With `O=S(=O)(c1ccc(F)cc1)N1CCc2ccccc2C1`, the Potency is 12.6 µM (active). Consider `N#C/C(=C\c1ccccn1)c1ccccn1`, for which the Potency is 11.2 µM (active). For `Cn1c(/C=C/c2ccc(Cl)cc2)c([N+](=O)[O-])c(=O)n(C)c1=O`, the Potency is 6.31 µM (active). Then `Cn1c2ccccc2c(=O)c2ccc(C#Cc3ccc(N)cc3)cc21`, with 11.2 µM (active).

`COc1ccc(C)cc1NC(=O)C1CCN(S(=O)(=O)c2ccc3c(c2)NC(=O)CO3)CC1`: the Potency was 7.94 µM (active).

On to `COc1ccc2c(c1)c(CC(=O)Nc1nnc(C3CC3)s1)c(C)n2C(=O)c1ccc(Cl)cc1`, for which the Potency was 10 µM (active).

Turning to `Cc1ccc2c(c1)C1CC(C)(O2)N(c2cccc(C(=O)N3CCN(c4ccccn4)CC3)c2)C(=O)N1` (stereo unspecified), the Potency was 12.6 µM (active).

As to `Cc1cccc2c1NC(=O)/C2=C\C(=O)c1cccs1`, the Potency entry was “inactive”.

With `O=C(c1ccc2c(c1)N(Cc1cccc(Cl)c1)C(=O)c1ccccc1S2(=O)=O)N1CCN(c2ccccn2)CC1`, the Potency was 2.82 µM (active). `Oc1cccc2ccc(/C=C/c3ccccc3Br)nc12`: the Potency was 2.24 µM (active). Regarding `CSc1ccccc1OCc1cc(C(=O)NCCn2ccnc2C)no1`, the Potency result was “inactive”. Then `Cc1nnnn1/C(=C\c1ccccc1)C(=O)OCC(=O)N1CC2(C)CC1CC(C)(C)C2` (stereo unspecified), with 10 µM (active). Then `CC1CCN(c2ccc3nnc(CCC(=O)N4CCN(c5ccccc5F)CC4)n3n2)CC1`, with 10 µM (active); and `O=C(NCCN1CCOCC1)c1ccc(Cl)c(S(=O)(=O)N2CCCCC2)c1`, with 14.1 µM (active). Turning to `Cc1c(/C=N/Nc2nc3ccccc3[nH]2)c2ccccc2n1C`, the Potency was 0.891 µM (active). Then `C=CCNC(=O)c1onc(CSc2ccc(C(C)C)cc2)c1C(=O)O`, with “inactive”. For the molecule `O=S1(=O)C=C(Sc2nnc(-c3ccccc3)o2)c2ccccc21`, the Potency was 14.1 µM (active).

On to `O=c1oc2ccccc2c(O)c1CN1CCCCC1`, for which the Potency result was “inactive”. Turning to `Cc1ccc(-n2nc3c(=O)n(CCCC(=O)NCc4ccco4)nc(C)c3c2C)cc1`, the Potency was 2.24 µM (active). In the case of `Cc1ccc(C(=O)OCc2nnc(-c3ccc(Br)cc3)o2)cc1`, the Potency result is “inactive”.

For `Cc1ccc(-n2c(SCC(=O)Nc3ncc(Cl)cc3Cl)nc3ccccc32)cc1`, the Potency is 11.2 µM (active). Then `CCCN(CCC)c1ccc(CC(=O)NC(C)Cc2ccccc2)cc1` (stereo unspecified), with 12.6 µM (active).
